KDM5B inh – inhibitors of human KDM5B histone demethylase. KDM5B demethylase, FDH-coupled NADH fluorescence (FDH is formaldehyde dehydrogenase). Potency, µM (top dose mostly 57.7 µM), usual class: inhibitors. actives 2.6% (n = 220,000). AID 1347165; active = well fitted inhibition curve with a large enough effect; also: nearly all actives have a fitted effect of over 70% in size
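Inhibition is measured as reduced NADH fluorescence generation from FDH coupling to formaldehyde release. Truncated KDM5BΔAP at 200 nM final acts on H3K4me3 peptide (12.5 µM in substrate mix) in pH 7.5 HEPES buffer with Tween-20, 30 min, room temperature.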
Large screens that a line does not name were inactive. Many of the other results were omitted from the sample, so hits are more common in it than they were.

COc1ccc(CNC(=O)/C(C)=C/c2ccccc2)cc1	none
Cc1cc(Br)cc(Cl)c1OCC(=O)NCc1cccc(NC(=O)C2CC2)c1	none
COc1ccc2c(c1)C(C[C@H]1CN(C(=O)C(C)(C)C)CC[C@H]1CC(=O)O)=NCC2	KDM5B inh 35µM
O=C1NCCCCCCN(Cc2ccncc2)[C@@H]2CN(Cc3ccncc3F)CC[C@H]12	KDM5B inh 20µM
CCCCC(=O)Nc1ccc(O)c(-c2nc3cc(CC)ccc3o2)c1	none
CCN1CCN(C(=O)c2cc3n(n2)CC(c2ccc(Br)cc2)OC3)CC1 (centres undefined)	none
CCCNC(=O)N1CC[C@@H](CC(=O)O)[C@@H](CC2=NCCc3ccc(OC)cc32)C1	KDM5B inh 39.8µM
CC1(C)[C@H](Cc2cc(CC3CCCCC3)on2)C[C@@H]1NC(=O)C1CCCC1	none
Cc1ccc(C(=O)N2CCCC3(C2)C(=NC2CCCC2)NC(=O)N3c2cc(F)cc(F)c2)cc1 (centres undefined)	none
CN(Cc1ccco1)C(=O)c1ccc(-n2cnnn2)cc1	none
COc1ccc(CCn2c(CCCOc3ccc(Cl)cc3Cl)n[nH]c2=S)cc1OC	none
NS(=O)(=O)c1ccc(NNC(=O)/C=C/c2cccs2)c([N+](=O)[O-])c1	none
COc1ccc(-c2cc(N3CCCC(NC(=O)c4cccs4)C3)n[nH]2)cc1 (centres undefined)	none
O=C(CSc1ccc2c(c1)OCCCO2)Nc1ccccc1Oc1ccccc1	none
CC(=O)N1CCC2(CC1)CN(C(=O)N(C)C)Cc1ccccc1O2	none
O=C1NCCCCCCN(C(=O)Nc2ccccc2)[C@H]2C[C@H](C(=O)N3CCc4ccccc4C3)C[C@@H]12	none
COc1cccc(-c2ncc3c(n2)OCCN(Cc2ccc(F)cc2F)C3=O)c1	KDM5B inh 35µM
COc1ccc(C(=O)Nc2cccc(-c3nnc4n3CCCC4)c2)cc1OC	none
CCS(=O)(=O)Nc1cccc(C2=NN(S(C)(=O)=O)C(c3ccccc3C)C2)c1 (centres undefined)	none
CCN(C(=O)c1cccs1)c1nc(-c2ccc(C)cc2)cs1	none
CC(=O)c1ccc(OCc2ccc(F)cc2)cc1	none
COc1ccc(OC2CCN(C(C)=O)CC2)c(C(=O)N2C[C@@H]3CCC[C@H]2C3)c1	none
CC(C)=CC[N+](C)(C)CC#Cc1ccccc1	none
Cc1ccc(Cn2nc(C)c(C(=O)OCC(=O)c3cc(C)n(C(C)C)c3C)c2Cl)cc1	none
Cc1nn(-c2ccccc2)c(C)c1CN(C)S(=O)(=O)c1ccc(Cl)cc1F	none
COc1ccc(S(=O)(=O)[C@H]2CS(=O)(=O)C[C@@H]2NCc2cccnc2)cc1	none
CN1CCC(Cn2ccc3c(N4CCOCC4)nc(-c4cccc5[nH]ccc45)cc32)CC1	KDM5B inh 7.94µM
S=C(NCc1ccccc1)Nc1ccccc1I	none
Cc1ccc2oc(C(=O)N(Cc3ccc(Cl)cc3)C3CCS(=O)(=O)C3)cc(=O)c2c1 (centres undefined)	none
O=C1NC(C(=O)O)=CC(c2cc(Cl)ccc2Cl)N1 (centres undefined)	none
COCCNC(=O)c1ccc2c(c1)N(C)C(CC(=O)NCC(F)(F)F)CO2 (centres undefined)	KDM5B inh 20µM
COc1ccc(-c2[nH]nc3ncc(-c4ccccc4O)nc23)cc1F	none
COc1ccc(CN2Cc3[nH]cnc3C[C@H]2c2nc(-c3ccncc3)no2)cc1	KDM5B inh 28.2µM
Cc1cc(C(=O)COC(=O)c2cccs2)c(C)n1Cc1ccco1	none
COc1ccc(-c2cc3c(nc2OC)nc(CC2CC2)n3C)cc1	KDM5B inh 35µM
Cc1nn(C)c2nc(NCCC(=O)N3CCC(C)CC3)sc12	none
O=C(c1ccc2c(c1)OCO2)N1CCc2nc(C3CC3)nc(-c3ccc(Cl)cc3)c2CC1	none
O=C(CCC1CCN(S(=O)(=O)c2ccccc2)CC1)NCc1ccc(F)cc1	none
Cc1ccc(C(CNc2oc(CC(C)C)nc2C#N)N2CCOCC2)cc1 (centres undefined)	none
CSc1ccc(CNCCCOC(C)C)cc1	none
COCCNC(=O)Cc1c[nH]c2ncc(-c3ccc(OC)cc3)cc12	KDM5B inh 35.5µM
CC(C)NC(=O)c1nc(C(C)(C)C)c2cnccn12	KDM5B inh 126µM
Cc1ccc(C2(O)CCN(c3cc(C(F)(F)F)ccn3)CC2)nc1	KDM5B inh 25µM
COc1ccccc1C(=O)NC1CCN(C(=O)c2cc3c(=O)[nH]c(C)cn3n2)CC1	none
COc1cc(-c2nccc3c(=O)cc(N(C)c4ccccc4)oc23)ccn1	none
COc1ccc(S(=O)(=O)Oc2ccc3ccc(=O)oc3c2)cc1OC	none
Cc1cn2nc(C(=O)Nc3ccc(F)c(C)c3)cc2c(N2CCSCC2)n1	KDM5B inh 32µM
Cc1ccc(NC(=O)N2Cc3[nH]cnc3C[C@H]2c2nc(-c3cccc([N+](=O)[O-])c3)no2)cc1	none
COc1ccc(C(=O)NC2CCc3nn(CC4CC4)c(=O)n3CC2)c(C)c1 (centres undefined)	none
O=C(Cn1ccn2nc(-c3ccccc3)c(CO)c2c1=O)Nc1cccc(F)c1	KDM5B inh 17.8µM
O=C(CSc1nnc2ccc(-c3ccc(Br)cc3)nn12)NCc1ccc2c(c1)OCO2	none
COc1ccc(N2CCCCS2(=O)=O)cc1S(=O)(=O)Nc1ccc(Cl)cc1	none
Cc1cc(C[C@@H]2COC[C@@H]2NC(=O)c2cnn3cc(CCO)cnc23)on1	KDM5B inh 28µM
COc1cc(/C=N/O)ccc1OCC(=O)Nc1c(C)cc(C)cc1C	none
O=C(CSc1nc2ccc(N=Cc3c4ccccc4cc4ccccc34)cc2s1)NCCc1ccccc1	none
CCn1ccc2c(CN3CCC4(CCCN(CCOC)C4=O)C3)cccc21 (centres undefined)	KDM5B inh 28µM
COc1ccc(-c2nccn3cc(C(=O)O)nc23)cc1	KDM5B inh 28µM
CN(C)C[C@@H]1CN(S(C)(=O)=O)C[C@H]1NC(=O)c1c(F)cccc1Cl	none
Cc1nn2c(c1-c1ccccc1[S+](C)(=O)[O-])N(C(=O)c1cccc(O)c1)CCC2	none
CC(C)n1nc(C(=O)Nc2ccc3ccccc3n2)c2ccccc2c1=O	none
COc1ccc(C(=O)N2C[C@@H]3C[C@H](C2)c2ccc(-c4ccc5ccccc5c4)c(=O)n2C3)cc1	KDM5B inh 28µM
O=C(NCC1(N2CCOCC2)CCSC1)Nc1ccc(Cl)c(Cl)c1 (centres undefined)	none
C[C@@H](NC(=O)c1ccc(Cl)cc1)c1onc(-c2ccc(F)cc2)c1C(=O)O	none
O=C(Nc1ccc(C(O)(C(F)(F)F)C(F)(F)F)cc1)c1ccc(Br)cc1	none
COc1cc(NC(=O)c2cc3n(n2)CC(c2ccc(Br)cc2)OC3)cc(OC)c1OC (centres undefined)	KDM5B inh 32µM
CSc1ccc(Cl)c(C(=O)Nc2ccc3c(c2)CCC3)c1	none
COc1ccc([C@@H]2CN(Cc3ccc(C#N)cc3)C[C@H]2N(C)C)cc1	none
COc1cc(C2CC(=O)Nc3nc(-c4ccccc4)[nH]c(=O)c32)ccc1OCc1cccc(Cl)c1 (centres undefined)	none
COc1ccc(-c2nc3cc(C)ccc3cc2CN2CCCC(O)C2)cc1OC (centres undefined)	none
N#CCC(=O)Nc1ccc(C(=O)OCc2cccc(F)c2F)cc1	none
CCN(CC)Cc1cnc2c(C(=O)NCCc3cccs3)cnn2c1	none
Cc1ccc(-c2cnc(CCC(=O)Nc3cc(Cl)c(N)c(Cl)c3)o2)cc1C	none
COc1cc(F)ccc1-c1ccc2ncn(C3CC3)c(=O)c2n1	KDM5B inh 32µM
COc1cc(-c2nccc3c(=O)cc(N4CCOCC4)oc23)ccn1	KDM5B inh 25µM
CCCCn1c(=O)[nH]c(=O)c2c1nc(CSc1nnnn1-c1ccc(C)cc1C)n2CC	none
CC1CCC2(CC1)N=C(c1ccc(Cl)c(Cl)c1)C(=S)N2 (centres undefined)	none
CC(Nc1sc(S(C)(=O)=O)nc1S(=O)(=O)c1ccc(Cl)cc1)c1ccccc1 (centres undefined)	none
Cc1cccc(CNC(=O)c2cc3c(=O)[nH]c(C)cn3n2)c1	none
COc1ccc(OC)c(-c2ccc3ncn(-c4ccc(F)cc4F)c(=O)c3n2)c1	none
Oc1ccccc1CNC[C@H]1O[C@H](Cc2cc(CN3CCCCC3)on2)CC[C@@H]1O	none
Cc1c(Cl)ccc2c(C(=O)NC3CCC(C)CC3)cc(-c3cccnc3)nc12 (centres undefined)	none
CCCCC(Sc1nnc(C)n1-c1ccccc1C)C(=O)Nc1cc(C)on1 (centres undefined)	none

High-throughput results (PubChem)
